# This is a sample that favours compounds with a hit; in the whole collection about 10% have one here.
# 3T3 cytotox: Cytotoxic Profiling in NIH 3T3 Cell Line of Diverse Libraries Using Quantitative High-Throughput Screening; AID 1345082, 2018; hit rate 4.3% among 94,000; Potency, µM (doses to about 96.7 µM), actives largely listed as inhibitors; NIH 3T3 viability, CellTiter-Glo ATP luminescence, 48-72 h; further: nearly all actives have a fitted effect of over 55% in size
#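 Cells were seeded at 400 per well, treated with pin-transferred compound, and kept 48 or 72 hr at 37 °C before CellTiter-Glo addition and luminescence imaging of cellular ATP.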
# GPT2 inhibitor: Primary qHTS assay for inhibitors of Glutamate pyruvate transaminase 2 (GPT2). Alanine aminotransferase 2 (Homo sapiens), Q8TD30. Recombinant GPT2, coupled pyruvate oxidase/HRP Amplex Red fluorescence. Potency, µM (highest dose often 57.7 µM), hits mostly inhibitors. hit rate 0.25% among 100,000; further: nearly all actives have a fitted effect of over 60% in size
#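 GPT2 10ng/uL, a-KG 250uM, L-Ala 2mM, HEPES pH7.5 + 0.0001% Tween; 30 min RT. Then Amplex mix (PO/HRP/ThPP), 30 min RT dark, fluorescence. AOA 50uM used as positive control.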
# hNpr1 antagonist: Natriuretic polypeptide receptor (hNpr1) antagonism - Primary qHTS. AID 1347048, 2019. HEK293 hNpr1 GloSensor cGMP, ANP-stimulated luminescence. hit rate 1.6% among 76,000. Potency, µM (series often up to 46.3 µM), actives largely listed as inhibitors; calls by dose curve; further: nearly all actives have a fitted effect of over 60% in size
# Target sequence (P16066 whole entry, looked up): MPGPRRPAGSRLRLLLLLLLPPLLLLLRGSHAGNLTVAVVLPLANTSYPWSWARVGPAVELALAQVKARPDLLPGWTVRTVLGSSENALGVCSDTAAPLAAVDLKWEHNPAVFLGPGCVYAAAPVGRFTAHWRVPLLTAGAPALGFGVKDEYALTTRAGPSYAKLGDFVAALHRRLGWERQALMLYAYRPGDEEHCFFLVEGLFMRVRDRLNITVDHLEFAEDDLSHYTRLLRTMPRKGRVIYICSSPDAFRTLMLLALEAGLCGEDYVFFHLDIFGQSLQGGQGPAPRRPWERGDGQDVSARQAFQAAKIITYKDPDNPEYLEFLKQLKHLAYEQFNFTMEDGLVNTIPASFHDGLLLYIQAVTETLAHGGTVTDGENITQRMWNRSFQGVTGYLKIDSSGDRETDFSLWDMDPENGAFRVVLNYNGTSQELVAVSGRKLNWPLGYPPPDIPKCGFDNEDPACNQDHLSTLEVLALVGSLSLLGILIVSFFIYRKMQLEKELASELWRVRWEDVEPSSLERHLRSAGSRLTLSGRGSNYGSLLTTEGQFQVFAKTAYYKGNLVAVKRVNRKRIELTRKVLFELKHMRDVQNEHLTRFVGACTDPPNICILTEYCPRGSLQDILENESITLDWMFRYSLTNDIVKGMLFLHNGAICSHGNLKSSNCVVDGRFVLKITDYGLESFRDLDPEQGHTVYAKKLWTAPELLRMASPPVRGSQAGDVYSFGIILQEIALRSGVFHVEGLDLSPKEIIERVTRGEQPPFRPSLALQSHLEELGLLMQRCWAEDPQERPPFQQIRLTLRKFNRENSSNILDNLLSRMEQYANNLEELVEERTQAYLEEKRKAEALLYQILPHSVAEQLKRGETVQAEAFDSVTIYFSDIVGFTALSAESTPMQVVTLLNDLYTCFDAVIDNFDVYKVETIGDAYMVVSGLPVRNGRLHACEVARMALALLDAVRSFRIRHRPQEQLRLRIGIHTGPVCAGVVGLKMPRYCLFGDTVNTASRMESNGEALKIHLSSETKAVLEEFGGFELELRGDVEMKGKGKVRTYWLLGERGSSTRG
#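 Compound pre-incubated 30 min at room temperature on GloSensor-loaded HEK293 cells stably carrying hNpr1 and the pGS-40F cGMP biosensor. Stimulation uses hNppA at 0.1 nM final; luminescence is taken at baseline and 20 min post-agonist.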
# HEK293 tox: Cytotoxic Profiling in HEK 293 Cell Line of Diverse Libraries Using Quantitative High-Throughput Screening; Potency, µM (series often up to 115 µM), hits mostly inhibitors; HEK 293 viability, ATP luminescence (CellTiter-Glo), 48-72 h; hit rate 6.6% among 94,000; further: nearly all actives have a fitted effect of over 60% in size
#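 HEK 293 seeded at 250 cells/well receive compound via pintool. After 48 or 72 hr at 37 degree Celsius, 5% CO2 and 95% humidity, CellTiter-Glo is dispensed and luminescence read following 10 min at room temperature.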
# FLuc inh: Firefly luciferase inhibition profiling of diverse chemical library using quantitative high-throughput screening | Luciferin 4-monooxygenase (Photinus pyralis), P08659 | purified P. pyralis luciferase, luminescence, biochemical | Potency, µM (doses to about 115 µM), most hits filed as inhibitors | hit rate 2.5% among 76,000 | AID 1347043, 2019; further: nearly all actives have a fitted effect of over 65% in size
#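 Cell-free enzyme assay, 10nM P. pyralis luciferase, luciferin and ATP each at 10uM. Inhibition profiled over a 6-point titration, read as luminescence.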
# Hits are given with their value; i = inactive; ? = inconclusive; nt = no result given; ! = not active in a repeat. Unless noted, the call rests on the fitted dose curve; in most records, active means well fitted curve in the direction sought with a large enough effect; inconclusive means small, poorly fitted or top-dose-only effect, or another doubt; inactive means no such curve, though single readings can be large; an effect the other way counts as inactive or inconclusive.
SMILES,3T3 cytotox,GPT2 inhibitor,hNpr1 antagonist,HEK293 tox,FLuc inh
O=c1c2c(n(Cc3cccnc3)n1CCc1ccccc1)CN(Cc1cccc(O)c1)CC2,?,i,i,i,i
O=C(Cc1cccnc1)N1CCN(c2ccc3nnc(C4CC4)n3n2)CC1,i,nt,nt,i,nt
O=[S+]([O-])(NCC1CN(Cc2ccc(O)cc2)CC12CN(c1ccccc1)C2)c1ccccc1 (configuration not stated),18µM,i,i,?,i
O=C(Nc1cccc(Cl)c1)C1CCCN(Cc2cccc(-c3cccs3)c2)C1 (configuration not stated),?,nt,nt,40µM,nt
CC(=O)Nc1ccc(CN2CCC3(C2)C(=O)N(C)c2ccccc23)cc1 (configuration not stated),i,i,i,i,i
Cc1ccc([S+](=O)([O-])NC2CCN(Cc3cccc(-c4cccc(C)c4)c3)CC2)cc1,16µM,i,nt,25µM,nt
COc1ccc(CNC(=O)c2ccc(-c3ccc(N4CCSCC4)nc3)cc2)cc1,i,i,i,i,i
O=C(CCc1ccccc1)c1c(O)c([C@@H]2O[C@H](CO)[C@@H](O)[C@H](O)[C@H]2O)c(O)c([C@@H]2O[C@H](CO)[C@@H](O)[C@H](O)[C@H]2O)c1O,nt,i,nt,nt,nt
O=C1COc2ccc(-c3cccc(O)c3)nc2CN1CCOc1ccccc1,?,i,?,100µM,i
CC(C)NC(=O)C1CCCN(Cc2cccc(-c3ccc(F)cc3F)c2)C1 (configuration not stated),?,i,nt,35.5µM,nt
Cn1c(CNC(=O)C2Cn3cccc3C(=O)N2Cc2ccccc2)nc2ccccc21 (configuration not stated),32µM,?,i,?,i
CC(=O)N1CCCC1C(=O)N1CCC(N2Cc3ccccc3C2=O)CC1 (configuration not stated),i,i,nt,i,nt
Cc1ccc(OCc2nc(C3CCN(C(=O)NCc4ccccc4)C3)no2)cc1 (configuration not stated),?,?,nt,45µM,nt
O=C(NC1CCN(c2cc(-c3ccccc3)[nH]n2)C1)c1ccc(Br)cc1 (configuration not stated),i,i,i,i,i
O=C(NCc1ccccc1F)c1ccc2c(c1)CN(Cc1ccncc1F)CCO2,?,i,nt,44.7µM,nt
COc1ccc(-c2cc(N3CCC(NC(=O)c4cc(Cl)ccc4F)C3)n[nH]2)cc1 (configuration not stated),?,i,i,?,i
COc1cc(-c2ccnc3nc(Cc4ccc(F)cc4)nn23)cc(OC)c1OC,?,i,i,32µM,i
CNC(=O)CCn1ncc2cc(OC3CCc4cccc(-c5ccccc5)c43)ccc21 (configuration not stated),?,i,i,?,i
Cc1ccc(S(=O)(=O)N(C)C2CCCc3ccccc32)cc1 (configuration not stated),?,i,i,89µM,i
Cc1ccc(C(=O)N2CCC3(CC2)CCN(CCc2ccccc2)c2ccccc2O3)cc1,40µM,i,i,?,i
O=C(O)c1cccc(-c2cncc(C(=O)O)c2)c1,i,i,nt,i,nt
O=c1cc(N2CCOCC2)oc2c(NCc3cnccn3)nccc12,100µM,i,i,i,i
O=C(Cc1c[nH]c2ccccc12)N1CCCN(c2cc(-c3ccc(Cl)cc3)[nH]n2)CC1,35µM,?,?,45µM,i
O=C(NCc1ccccc1)C1=NO[C@@H]2CN(Cc3cccc(F)c3)C[C@H]12,?,i,i,45µM,i
CC(=O)N1CCC(c2nc(-c3nnn4c3COC(c3ccc(C)cc3)C4)no2)CC1 (configuration not stated),i,i,i,?,i
SMILES,3T3 cytotox,GPT2 inhibitor,hNpr1 antagonist,HEK293 tox,FLuc inh
C1CC(Cc2noc(C3CCOCC3)n2)CN1 (configuration not stated),?,i,i,79µM,i
CC1Oc2ccc(NC(=O)c3ccc(F)cc3F)cc2CN(C2CCCc3ccccc32)C1=O (configuration not stated),i,i,i,?,i
COc1ccccc1-c1ccc(C(=O)N2CCC(NC(=O)Cc3cccc(Cl)c3)CC2)cc1,16µM,i,nt,16µM!,nt
O=C(c1ccc(F)c(F)c1)N1CCCN(c2cc(-c3ccc(F)cc3)[nH]n2)CC1,i,i,i,?,i
COc1cc(CN2CCC3(CCNCC3)C2)cc(OC)c1OC,i,i,i,?,i
COc1cccc(CNC(=O)CNC(=O)c2cccc(-c3ccc(C(F)(F)F)cc3)c2)c1,?,i,nt,22µM,nt
O=C(Nc1cccc(C(F)(F)F)c1)N[C@H]1CO[C@H]2[C@@H]1OC[C@@H]2Nc1nccc(-c2ccc(-c3ccccc3)cc2)n1,31.6µM,i,i,35.5µM,i
c1ccc(-c2cnc3n[nH]c(-c4ccc5c(c4)OCO5)c3n2)cc1,i,i,i,?,i
COc1cccc(-c2cccc(C(=O)N3CCN(C(=O)c4ccccc4C)CC3)c2)c1,?,i,nt,?,nt
Cc1ccc(CNc2ccc3nnc(C(C)C)n3n2)o1,?,i,i,?,i
O=C1NC2(CCN(C(=O)Cc3ccccc3)CC2)Oc2ccccc21,i,?,i,i,i
O=C(NCc1ccccc1)c1nc2sccn2c1-c1ccncc1,?,i,nt,112µM,nt
CNc1nc(N2CC[C@@H]3C[C@H](N4CCOCC4)CC[C@@]3(COC)C2)ncc1F,i,i,i,i,i
COc1ccc(C(=O)Nc2ccc([C@H]3OCC(=O)N[C@@H]3CO)cc2)cc1OC,i,i,i,i,i
Cc1ccc(NC(=O)N2Cc3[nH]cnc3C[C@H]2c2nc(-c3ccc4ccccc4c3)no2)cc1,?,?,i,?,20µM
CCc1ccc(CNC(=O)C2(c3ccc(NC(=O)C(C)C)cc3)CCC2)cc1,i,i,i,?,i
COc1cccc(-c2cc(C(=O)NCc3ccccn3)c3cnn(C)c3n2)c1,?,nt,nt,79.4µM,nt
C[S+](=O)([O-])c1ccc(-c2nnc3ccc(C(=O)NCCc4ccccc4F)cn23)cc1,?,i,nt,i,nt
Cc1nn(-c2ccccc2)c2c1C(C1CC1)N(C1CCN(C(=O)NC3CCCC3)C1)C2=O (configuration not stated),?,nt,nt,45µM,nt
Cc1noc(C)c1-c1cc(-c2cccc(O)c2)cn2cncc12,25.1µM,i,i,?,i

# Compound activity as filed in PubChem.
